# Laboratory results reported in the supplement of paper PMC8728848.
# About 410 targets per protein were measured; listed, in parts, are those with the strongest signals and a random draw of the rest.
# B1: DC-Sign-R (Homo sapiens), Q9H2X3 (protein)
# chain: MSDSKEPRVQQLGLLEEDPTTSGIRLFPRDFQFQQIHGHKSSTGCLGHGALVLQLLSFMLLAGVLVAILVQVSKVPSSLSQEQSEQDAIYQNLTQLKAAVGELSEKSKLQEIYQELTQLKAAVGELPEKSKLQEIYQELTRLKAAVGELPEKSKLQEIYQELTRLKAAVGELPEKSKLQEIYQELTRLKAAVGELPEKSKLQEIYQELTELKAAVGELPEKSKLQEIYQELTQLKAAVGELPDQSKQQQIYQELTDLKTAFERLCRHCPKDWTFFQGNCYFMSNSQRNWHDSVTACQEVRAQLVVIKTAEEQNFLQLQTSRSNRFSWMGLSDLNQEGTWQWVDGSPLSPSFQRYWNSGEPNNSGNEDCAEFSGSGWNDNRCDVDNYWICKKPAACFRDE
# Assays:
# Test in all cases: glycan array binding signal (z-score within array); higher = stronger binding
# Conditions in all cases: glycan notation: IUPAC condensed, linker removed
# [1] = target: Fuc(a1-2)Gal(b1-3)GalNAc(b1-4)[Neu5Ac(a2-3)]Gal(b1-4)Glc
# How it was run: (§1)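 The binding signal is a Z-score computed within each array. Data were drawn from 3228 arrays in the Consortium for Functional Glycomics database, restricted to those with a known protein sequence. Scores were averaged over arrays of the same protein sequence at different concentrations or buffers, and over linkers, and negative values can be taken as non-binding.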
# [2] = target: Fuc(a1-2)Gal(b1-4)GlcNAc(b1-2)Man
# How it was run: as §1
# [3] = target: Fuc(a1-2)Gal(b1-4)GlcNAc(b1-2)[Fuc(a1-2)Gal(b1-4)GlcNAc(b1-4)]Man(a1-3)[Fuc(a1-2)Gal(b1-4)GlcNAc(b1-2)Man(a1-6)]Man(b1-4)GlcNAc(b1-4)GlcNAc
# How it was run: as §1
# [4] = target: Fuc(a1-2)Gal(b1-4)GlcNAc(b1-6)GalNAc
# How it was run: as §1
# [5] = target: Fuc(a1-2)Gal(b1-4)[Fuc(a1-3)]GlcNAc(b1-3)Gal(b1-4)[Fuc(a1-3)]GlcNAc(b1-3)Gal(b1-4)[Fuc(a1-3)]GlcNAc
# How it was run: as §1
# Fuc(a1-2)Gal6S(b1-4)Glc = target: Fuc(a1-2)Gal6S(b1-4)Glc
# How it was run: as §1
# [6] = target: Fuc(a1-2)[Gal(a1-3)]Gal(b1-4)[Fuc(a1-3)]GlcNAc
# How it was run: as §1
# [7] = target: Fuc(a1-2)[GalNAc(a1-3)]Gal(b1-3)GalNAc(a1-3)[Fuc(a1-2)]Gal(b1-4)GlcNAc
# How it was run: as §1
# [8] = target: Fuc(a1-2)[GalNAc(a1-3)]Gal(b1-4)GlcNAc(b1-2)Man(a1-3)[Fuc(a1-2)[GalNAc(a1-3)]Gal(b1-4)GlcNAc(b1-2)Man(a1-6)]Man(b1-4)GlcNAc(b1-4)GlcNAc
# How it was run: as §1
# [9] = target: Fuc(a1-3)[Gal(b1-4)]GlcNAc(b1-3)Gal(b1-4)[Fuc(a1-3)]GlcNAc(b1-3)Gal(b1-4)[Fuc(a1-3)]GlcNAc
# How it was run: as §1
# Gal(a1-3)Gal(b1-4)Glc = target: Gal(a1-3)Gal(b1-4)Glc
# How it was run: as §1
# [10] = target: Gal(a1-4)Gal(b1-3)GlcNAc(b1-2)Man(a1-3)[Gal(a1-4)Gal(b1-3)GlcNAc(b1-2)Man(a1-6)]Man(b1-4)GlcNAc(b1-4)GlcNAc
# How it was run: as §1
# [11] = target: Gal(a1-4)Gal(b1-4)GlcNAc(b1-2)Man(a1-3)[Gal(a1-4)Gal(b1-4)GlcNAc(b1-2)Man(a1-6)]Man(b1-4)GlcNAc(b1-4)GlcNAc
# How it was run: as §1
# Gal(a1-6)Glc = target: Gal(a1-6)Glc
# How it was run: as §1
# [12] = target: Gal(b1-3)GalNAc(a1-3)[Fuc(a1-2)]Gal(b1-4)GlcNAc
# How it was run: as §1
# [13] = target: Gal(b1-3)GlcNAc(b1-3)Gal(b1-4)GlcNAc(b1-3)Gal(b1-4)GlcNAc(b1-2)[Gal(b1-3)GlcNAc(b1-3)Gal(b1-4)GlcNAc(b1-3)Gal(b1-4)GlcNAc(b1-6)]Man(a1-6)[Gal(b1-3)GlcNAc(b1-3)Gal(b1-4)GlcNAc(b1-3)Gal(b1-4)GlcNAc(b1-2)Man(a1-3)]Man(b1-4)GlcNAc(b1-4)[Fuc(a1-6)]GlcNAc
# How it was run: as §1
# [14] = target: Gal(b1-3)GlcNAc(b1-3)Gal(b1-4)GlcNAc(b1-6)[Gal(b1-3)GlcNAc(b1-3)]Gal(b1-4)Glc
# How it was run: as §1
# [15] = target: Gal(b1-4)GlcNAc(b1-2)Man(a1-6)[Man(a1-3)]Man(b1-4)GlcNAc(b1-4)GlcNAc
# How it was run: as §1
# [16] = target: Gal(b1-4)GlcNAc(b1-2)[Gal(b1-4)GlcNAc(b1-6)]Man(a1-6)[Gal(b1-4)GlcNAc(b1-2)Man(a1-3)]Man(b1-4)GlcNAc(b1-4)GlcNAc
# How it was run: as §1
# [17] = target: Gal(b1-4)GlcNAc(b1-3)Gal(b1-4)GlcNAc(b1-2)[Gal(b1-4)GlcNAc(b1-3)Gal(b1-4)GlcNAc(b1-6)]Man(a1-6)[Gal(b1-4)GlcNAc(b1-3)Gal(b1-4)GlcNAc(b1-2)Man(a1-3)]Man(b1-4)GlcNAc(b1-4)GlcNAc
# How it was run: as §1
# [18] = target: Gal(b1-4)GlcNAc(b1-3)Gal(b1-4)GlcNAc(b1-3)[Gal(b1-4)GlcNAc(b1-3)Gal(b1-4)GlcNAc(b1-6)]GalNAc
# How it was run: as §1
# Gal6S(b1-4)Glc = target: Gal6S(b1-4)Glc
# How it was run: as §1
# [19] = target: GalNAc3S(b1-4)[Fuc(a1-3)]GlcNAc
# How it was run: as §1
# [20] = target: GlcNAc(b1-2)[GlcNAc(b1-4)]Man(a1-3)[GlcNAc(b1-4)][GlcNAc(b1-2)Man(a1-6)]Man(b1-4)GlcNAc(b1-4)GlcNAc
# How it was run: as §1
# [21] = target: GlcNAc(b1-3)Gal(b1-4)GlcNAc(b1-2)Man(a1-3)[GlcNAc(b1-3)Gal(b1-4)GlcNAc(b1-2)Man(a1-6)]Man(b1-4)GlcNAc(b1-4)[Fuc(a1-6)]GlcNAc
# How it was run: as §1
# [22] = target: GlcNAc(b1-3)Gal(b1-4)GlcNAc(b1-2)[GlcNAc(b1-3)Gal(b1-4)GlcNAc(b1-6)]Man(a1-6)[GlcNAc(b1-3)Gal(b1-4)GlcNAc(b1-2)Man(a1-3)]Man(b1-4)GlcNAc(b1-4)GlcNAc
# How it was run: as §1
# [23] = target: Man(a1-2)Man(a1-6)[Man(a1-3)]Man(a1-6)[Man(a1-2)Man(a1-2)Man(a1-3)]Man(b1-4)GlcNAc(b1-4)GlcNAc
# How it was run: as §1
# Man(a1-3)[Man(a1-6)]Man = target: Man(a1-3)[Man(a1-6)]Man
# How it was run: as §1
# MurNAc(b1-4)GlcNAc = target: MurNAc(b1-4)GlcNAc
# How it was run: as §1
# [24] = target: Neu5Ac(a2-3)Gal(b1-3)[Fuc(a1-4)]GlcNAc(b1-3)Gal(b1-4)[Fuc(a1-3)]GlcNAc
# How it was run: as §1
binder,measurement,setting,value
B1,glycan array binding signal (z-score),[1],-0.074
same,glycan array binding signal (z-score),[2],1.11
same,glycan array binding signal (z-score),[3],-0.8
same,glycan array binding signal (z-score),[4],-0.508
same,glycan array binding signal (z-score),[5],-0.308
same,glycan array binding signal (z-score),Fuc(a1-2)Gal6S(b1-4)Glc,-0.528
same,glycan array binding signal (z-score),[6],0.112
same,glycan array binding signal (z-score),[7],-0.817
same,glycan array binding signal (z-score),[8],-0.72
same,glycan array binding signal (z-score),[9],-0.384
same,glycan array binding signal (z-score),Gal(a1-3)Gal(b1-4)Glc,-0.655
same,glycan array binding signal (z-score),[10],-0.125
same,glycan array binding signal (z-score),[11],-0.683
same,glycan array binding signal (z-score),Gal(a1-6)Glc,-0.326
same,glycan array binding signal (z-score),[12],1.15
same,glycan array binding signal (z-score),[13],2.5
same,glycan array binding signal (z-score),[14],-0.833
same,glycan array binding signal (z-score),[15],3
same,glycan array binding signal (z-score),[16],-0.33
same,glycan array binding signal (z-score),[17],3.03
same,glycan array binding signal (z-score),[18],0.59
same,glycan array binding signal (z-score),Gal6S(b1-4)Glc,-0.744
same,glycan array binding signal (z-score),[19],-0.794
same,glycan array binding signal (z-score),[20],2.91
same,glycan array binding signal (z-score),[21],0.094
same,glycan array binding signal (z-score),[22],2.48
same,glycan array binding signal (z-score),[23],-0.019
same,glycan array binding signal (z-score),Man(a1-3)[Man(a1-6)]Man,-0.857
same,glycan array binding signal (z-score),MurNAc(b1-4)GlcNAc,0.448
same,glycan array binding signal (z-score),[24],-0.503
